This is part of a sample that, as a whole, favours compounds with a hit. Of some 83,000 tested, about 20% had one in any assay.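 How to read the values: 0–100, growth inhibition (40 = 60% inhibited); 0, no net growth; -100 to 0, cell death (-40 = 40% of starting cells died; -100 = all dead).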 Activity calls are given as the source filed them. The calls were made as follows: active = growth percent below 10; inactive = the rest.
Assays:
Test in all cases: NCI-60 one-dose screen, 48 h (100 = growth as untreated, 0 = no growth, -100 = all killed)
Conditions in all cases: 10 µM unless noted
[1] = system: SK-MEL-2 melanoma
[2] = system: EKVX NSCLC
[3] = system: SN12C renal
[4] = system: UO-31 renal
[5] = system: TK-10 renal
[6] = system: ACHN renal
[7] = system: CAKI-1 renal
[8] = system: A498 renal
[9] = system: CCRF-CEM leukemia
[10] = system: MOLT-4 leukemia
[11] = system: SR leukemia
[12] = system: RPMI-8226 leukemia
[13] = system: OVCAR-8 ovarian
[14] = system: OVCAR-5 ovarian
[15] = system: OVCAR-4 ovarian
[16] = system: SK-OV-3 ovarian
[17] = system: IGROV1 ovarian
[18] = system: OVCAR-3 ovarian
[19] = system: HS 578T breast
[20] = system: NCI/ADR-RES ovarian

Measured: growth

CCOC(=O)c1ccc(Nc2nc(NN)nc(-c3ccc(OC)cc3)c2C#N)cc1
inactive: [1] 114% | [2] 118% | [3] 114% | [4] 93.8% | [5] 120% | [6] 113% | [7] 105% | [8] 118% | [10] 36.1% | [11] 97.2% | [12] 92% | [13] 116% | [14] 104% | [15] 104% | [16] 119% | [17] 108% | [18] 107% | [19] 104% | [20] 113%
active: [9] -5.35%

CC1=C(C(=O)c2ccccc2)C(c2ccc(-n3cncn3)cc2)n2c(nc3ccccc32)N1 (stereo not given)
active: [4] -22.7%
inactive: [1] 101% | [2] 64.4% | [3] 79.4% | [5] 104% | [6] 88.8% | [7] 62.8% | [8] 113% | [9] 70.9% | [10] 66.9% | [11] 76.9% | [12] 63.4% | [13] 91.4% | [14] 97.3% | [15] 71.8% | [16] 79.3% | [17] 83.1% | [18] 107% | [20] 85.6%

COc1ccc(-c2ccnc(SCc3cc4ccccc4[nH]c3=O)n2)cc1OC
inactive: [1] 17.4% | [5] 22.9% | [9] 106% | [10] 74% | [11] 40.3% | [12] 45% | [17] 10.9% | [18] 20.7%
active: [2] -16.6% | [3] -37.6% | [4] -73.4% | [6] -76.6% | [7] -67% | [8] -18.9% | [13] 0.24% | [14] -41% | [15] -2.39% | [16] -69.7% | [19] -23.6% | [20] -40.7%

Cc1ccc(-c2nc(C#N)c(S(=O)(=O)N3CCN(S(=O)(=O)c4ccc(Cl)cc4)CC3)o2)cc1
inactive: [1] 95.7% | [2] 99% | [3] 93.4% | [4] 97.3% | [5] 117% | [6] 43.8% | [7] 94.1% | [8] 107% | [9] 13.1% | [10] 75.7% | [11] 47.3% | [12] 97% | [13] 82.2% | [14] 105% | [15] 86.8% | [16] 87.2% | [17] 95.8% | [18] 114% | [19] 65.2% | [20] 91%

C=C1CC[C@@H]2[C@]3(C)COC(c4cn(-c5ccccc5)nc4-c4ccccc4)O[C@@H]3CC[C@@]2(C)[C@@H]1C/C=C1/C(=O)OC[C@H]1O (stereo not given in full)
inactive: [9] 31.5% | [16] 12.6%
active: [1] -81.1% | [2] -63.5% | [3] -67.1% | [4] -78.1% | [5] -57.3% | [6] -95.5% | [7] -39.7% | [8] -13.9% | [10] -45.7% | [11] -32.7% | [12] -10.3% | [13] -49.5% | [14] -50.5% | [15] -30.4% | [17] -76.7% | [18] -77.8% | [20] -69.4%

N/C(=N\N=C\c1ccc([N+](=O)[O-])cc1)c1c(N)nc(=S)[nH]c1-c1ccc(Cl)cc1Cl
inactive: [1] 93.4% | [2] 98.9% | [3] 96.1% | [4] 98.3% | [5] 142% | [6] 88.9% | [7] 78.9% | [8] 160% | [9] 106% | [10] 94% | [11] 76.9% | [12] 97.3% | [13] 98.4% | [14] 111% | [15] 111% | [16] 89.1% | [17] 94.9% | [18] 110% | [19] 87.1% | [20] 105%

O=C(O)c1ccc(-c2ccc(/C=N/NC(=O)c3[nH]c4ccc(Br)cc4c3-c3ccccc3)s2)cc1
active: [1] -43% | [9] 7.68% | [11] 0.386% | [18] 2.13%
inactive: [2] 13.3% | [3] 11.5% | [4] 24.7% | [5] 22.8% | [6] 14.2% | [7] 20% | [8] 40% | [10] 10.7% | [12] 12.1% | [13] 20.2% | [14] 35.5% | [15] 22.5% | [16] 16.8% | [17] 14.7% | [20] 19.9%

CC1CCCCN1CCCNC(=O)N/C(N)=N/c1nc2ccccc2s1 (stereo not given)
active: [11] -17.1% | [12] 1.48%
inactive: [1] 41.3% | [2] 46.1% | [3] 40.9% | [4] 24.4% | [5] 70.1% | [6] 42.5% | [7] 24.6% | [8] 104% | [9] 26.8% | [10] 16.4% | [13] 75.2% | [14] 38.2% | [15] 74.9% | [16] 58.8% | [17] 47.9% | [18] 72.4% | [20] 64.1%

Brc1ccc(-c2n(Cc3ccc4ccccc4c3)c(-c3ccccc3)c(-c3ccccc3)[n+]2Cc2ccc3ccccc3c2)cc1
active: [1] -90.1% | [2] -86.7% | [3] -85.4% | [4] -79% | [5] -92.5% | [6] -100% | [7] -97% | [8] -94% | [9] -10.5% | [10] -5.89% | [11] -36.8% | [12] -38% | [13] -77.4% | [14] -100% | [15] -83.3% | [16] -96.7% | [17] -81.7% | [18] -79% | [19] -46.3% | [20] -78.2%

COC(=O)/C=C/c1cccc2c1C(=O)NC(C)(c1cc3cc4ccccc4cc3oc1=O)N2 (stereo not given)
inactive: [1] 79.4% | [2] 67.5% | [3] 35.1% | [4] 65.4% | [5] 99.7% | [6] 40.1% | [7] 61.9% | [8] 90.6% | [9] 53% | [10] 58.7% | [11] 28% | [12] 40.2% | [13] 54.3% | [14] 63.3% | [16] 95.6% | [17] 65.2% | [18] 32% | [19] 29.5% | [20] 35.2%
active: [15] 5.78%

CC(=O)Oc1ccccc1C(=O)[Se]CC(=O)Nc1cccc(C(F)(F)F)c1
active: [1] -21% | [2] -96.7% | [3] -80.3% | [4] -85% | [5] -83.8% | [6] -34.8% | [7] -74.4% | [8] -61% | [13] -46.6% | [14] -30.9% | [16] 0.121% | [17] -64.9% | [18] -12% | [20] -63.8%
inactive: [9] 24.6% | [10] 11.7% | [11] 31.2% | [12] 35.6% | [15] 39.6%

CCCCCCn1c(O)c(N=Nc2nc(-c3cc4ccccc4oc3=O)cs2)c2ccccc21
inactive: [1] 79.7% | [3] 63.8% | [4] 75.1% | [5] 90.4% | [6] 81.4% | [7] 58.9% | [8] 88% | [10] 23.4% | [11] 12% | [12] 60.9% | [13] 34.1% | [16] 96.9% | [19] 60.5% | [20] 50.2%
active: [2] 1.67% | [9] 5.68% | [14] -53.2% | [15] -48.2% | [17] -62.4% | [18] -94.9%

COc1cccc(-c2nc(Nc3ccc(S(N)(=O)=O)cc3)c3ccccc3n2)c1
active: [12] 6.94%
inactive: [1] 46.6% | [2] 45.5% | [3] 44.6% | [4] 17.4% | [5] 47.3% | [6] 17.7% | [7] 25.2% | [8] 23.9% | [9] 18.7% | [10] 16.8% | [11] 23.6% | [13] 35.5% | [14] 72.5% | [15] 35.1% | [16] 73.5% | [17] 42.4% | [18] 22.9% | [19] 44% | [20] 26.4%

Cn1cc(-c2cc(N)n3nc(-c4c[nH]c5ccccc45)cc3n2)c2cc(Br)cnc21
active: [1] -72.6% | [2] -60.4% | [3] -81.5% | [4] -42.1% | [5] -58.2% | [6] -74.6% | [7] -36% | [8] -28.6% | [9] -36.2% | [10] -52% | [11] -29.5% | [12] -14.8% | [13] -22.6% | [14] -77.6% | [15] 5.89% | [16] -34.6% | [17] -41.9% | [18] -66% | [19] -17.5% | [20] -44.6%

Cn1cc(-c2nc(N)nnc2-c2c[nH]c3ccc(F)cc23)c2cccnc21
inactive: [1] 85.6% | [2] 62.3% | [3] 49.3% | [4] 14.8% | [5] 44.6% | [6] 14.9% | [7] 12.6% | [8] 36.8% | [9] 27.5% | [10] 18.2% | [11] 17.8% | [12] 44.7% | [13] 50.3% | [14] 80.2% | [15] 70.7% | [16] 41.3% | [17] 22.3% | [18] 60.7% | [19] 15.1% | [20] 52.1%

Cn1cc(NC(=O)c2cc(NC(=O)c3ccc(C#Cc4ccccc4)cc3)cn2C)cc1C(=O)NCCCN1CCOCC1
active: [9] 0.88% | [10] -19.3% | [11] -34.3% | [12] -42.6%
inactive: [1] 86.2% | [2] 80.9% | [3] 40% | [4] 67.8% | [5] 126% | [6] 63.8% | [7] 56.9% | [8] 114% | [13] 38.9% | [14] 83.2% | [15] 63% | [16] 83.2% | [17] 66.8% | [18] 46% | [19] 95.9% | [20] 90%
